Screen size: about 310,000 compounds; about 2,200 (0.71%) showed an effect of 50% or more. The effect is printed as a negative number. The sample as a whole holds a higher share of strong results than the screen did.
biological target: human ether-à-go-go-related gene (hERG) potassium channel (human, UniProt Q12809); test: primary screen, population patch clamp on CHO cells stably expressing hERG; higher = less effect of the substance
Sequence (Q12809 whole entry, looked up): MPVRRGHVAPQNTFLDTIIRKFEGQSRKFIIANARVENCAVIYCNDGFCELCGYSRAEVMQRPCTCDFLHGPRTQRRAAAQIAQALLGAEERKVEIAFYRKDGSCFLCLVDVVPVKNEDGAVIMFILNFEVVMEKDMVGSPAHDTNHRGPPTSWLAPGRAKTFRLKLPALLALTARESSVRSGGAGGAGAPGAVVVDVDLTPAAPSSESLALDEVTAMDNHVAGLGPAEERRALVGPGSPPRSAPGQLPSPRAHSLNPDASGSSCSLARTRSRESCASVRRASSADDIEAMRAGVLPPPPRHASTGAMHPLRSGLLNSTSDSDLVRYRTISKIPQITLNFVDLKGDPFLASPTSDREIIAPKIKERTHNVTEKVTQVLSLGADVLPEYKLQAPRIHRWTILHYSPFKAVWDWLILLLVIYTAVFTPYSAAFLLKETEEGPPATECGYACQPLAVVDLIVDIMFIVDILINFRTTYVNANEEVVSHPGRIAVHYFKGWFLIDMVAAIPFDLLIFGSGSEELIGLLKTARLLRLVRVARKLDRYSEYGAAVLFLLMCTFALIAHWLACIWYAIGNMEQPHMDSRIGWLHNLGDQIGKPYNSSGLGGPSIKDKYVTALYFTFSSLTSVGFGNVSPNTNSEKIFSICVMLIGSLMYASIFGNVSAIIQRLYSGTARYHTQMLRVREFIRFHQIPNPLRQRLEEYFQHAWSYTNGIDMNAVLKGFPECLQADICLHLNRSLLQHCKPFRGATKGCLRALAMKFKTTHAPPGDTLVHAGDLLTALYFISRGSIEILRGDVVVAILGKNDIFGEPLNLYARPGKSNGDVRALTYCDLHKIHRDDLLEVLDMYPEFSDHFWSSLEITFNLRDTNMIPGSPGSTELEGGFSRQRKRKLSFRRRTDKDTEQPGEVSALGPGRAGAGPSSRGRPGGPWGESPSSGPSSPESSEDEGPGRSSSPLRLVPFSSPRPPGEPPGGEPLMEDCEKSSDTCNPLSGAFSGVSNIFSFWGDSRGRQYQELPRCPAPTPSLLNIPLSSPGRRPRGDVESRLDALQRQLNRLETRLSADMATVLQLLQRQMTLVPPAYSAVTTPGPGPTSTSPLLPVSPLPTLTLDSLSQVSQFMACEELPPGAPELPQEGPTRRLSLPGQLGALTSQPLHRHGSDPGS

Q: `CCC(C)N(C(=O)COC(=O)c1ccccc1SCC(=O)N1CCCC1)C1CCS(=O)(=O)C1` (stereo not drawn) was tested. Which “hERG current change (%, negative = inhibition) at 1uM” value did it give?
A: 11.9%

Q: How did the “hERG current change (%, negative = inhibition) at 1uM” value turn out when `S=C1N(c2ccccc2)C(c2ccccc2)N2CCCN12` (stereo not drawn) was run?
A: 6.76%

Q: `NC(=O)c1ccc(-c2nnn(CC(=O)N(C3CCCCC3)C3CCS(=O)(=O)C3)n2)cc1` (stereo not drawn) was tested. Which “hERG current change (%, negative = inhibition) at 1uM” value did it give?
A: 9.79%

Q: Which “hERG current change (%, negative = inhibition) at 1uM” value does the source give for `Cc1cccn2c(=O)c3cc(C(=O)NC4CCCC4)c(=N)n(CCCN4CCOCC4)c3nc12` here?
A: -77.5%

Q: Which “hERG current change (%, negative = inhibition) at 1uM” value does the source give for `CCC(CC)NCCOC(=O)c1ccc([N+](=O)[O-])cc1` here?
A: -3.41%

Q: Which “hERG current change (%, negative = inhibition) at 1uM” value does the source give for `COc1cc(CN2CCC(Oc3cc(C(=O)NC4CC4)ccc3OC)CC2)cc(OC)c1` here?
A: -62%

Q: For `Cc1cccc(OCC(=O)Nc2ccc3c(c2)nc(CCN2CCC(C)CC2)n3C)c1`, which “hERG current change (%, negative = inhibition) at 1uM” value is on record?
A: -47.9%

Q: For `COc1ccc(/C=C(\NC(=O)c2ccc(C)cc2)C(=O)NCCN2CCOCC2)cc1`, which “hERG current change (%, negative = inhibition) at 1uM” value is on record?
A: -33.3%

Q: For `CCCn1c(N)c(C(=O)CSc2nnc3n2CCCCC3)c(=O)[nH]c1=O`, which “hERG current change (%, negative = inhibition) at 1uM” value is on record?
A: 4.02%

Q: For `Cc1cc(C=C2C(=O)NC(=O)NC2=O)c(C)n1-c1ccc2c(c1)OCO2`, which “hERG current change (%, negative = inhibition) at 1uM” value is on record?
A: 13.5%

Q: Which “hERG current change (%, negative = inhibition) at 1uM” value does the source give for `CCN(CCCNC(=O)CCn1c(=S)[nH]c2cc3c(cc2c1=O)OCO3)c1cccc(C)c1` here?
A: 11.5%

Q: With `Cc1ccc([N+](=O)[O-])cc1N/C=C1\CCCCC1=O` as the compound, how does the “hERG current change (%, negative = inhibition) at 1uM” value read?
A: 16.5%

Q: Which “hERG current change (%, negative = inhibition) at 1uM” value does the source give for `N#Cc1cc2c(=O)n3ccccc3nc2n(Cc2cccnc2)c1=O` here?
A: 2.54%

Q: `Cl.c1ccc(CN2CCN(c3nc(NCc4ccco4)c4ccccc4n3)CC2)cc1` was tested. Which “hERG current change (%, negative = inhibition) at 1uM” value did it give?
A: -54.5%

Q: How did the “hERG current change (%, negative = inhibition) at 1uM” value turn out when `O=C(COC(=O)c1cccs1)Nc1ccccc1Cl` was run?
A: 14.6%

Q: Which “hERG current change (%, negative = inhibition) at 1uM” value does the source give for `O=C(c1ccco1)N1CCN(C(=O)c2ccc(-c3ccc(Cl)cc3)o2)CC1` here?
A: -67.5%

Q: With `COc1ccc(CNC(=O)C2(CC3CC(c4ccccc4)=NO3)CCN(C(=O)C3(C)CC3)CC2)cc1` (stereo not drawn) as the compound, how does the “hERG current change (%, negative = inhibition) at 1uM” value read?
A: -37.1%

Q: For `CC(=O)Nc1ccc(S(=O)(=O)NC2(C(F)(F)F)NC(=O)N(c3ccccc3F)C2=O)cc1` (stereo not drawn), which “hERG current change (%, negative = inhibition) at 1uM” value is on record?
A: 19.3%

Q: For `CCC1(CC)NC(=O)N(CC(=O)OCC(=O)Nc2ccc(F)c(F)c2F)C1=O`, which “hERG current change (%, negative = inhibition) at 1uM” value is on record?
A: 4.85%

Q: How did the “hERG current change (%, negative = inhibition) at 1uM” value turn out when `COCc1[nH]nc2c1C(c1ccc(OC)c(OC)c1)C(C#N)=C(N)O2` (stereo not drawn) was run?
A: 10.6%

Q: Which “hERG current change (%, negative = inhibition) at 1uM” value does the source give for `CCc1ccc(-n2nnnc2SCC(=O)Nc2ccc(NC(C)=O)cc2)cc1` here?
A: 20.4%

Q: For `CCc1ccc(-c2nc(CN3CCCC(C(=O)NCCc4ccc(OC)c(OC)c4)C3)c(C)o2)cc1` (stereo not drawn), which “hERG current change (%, negative = inhibition) at 1uM” value is on record?
A: -3.23%

Q: Which “hERG current change (%, negative = inhibition) at 1uM” value does the source give for `O=C(C1=NN[C@@H]2C(=O)N(c3cccc(F)c3)C(=O)[C@H]12)c1ccc2ccccc2n1` here?
A: 6.85%

Q: How did the “hERG current change (%, negative = inhibition) at 1uM” value turn out when `CC(C)CN(C(=O)COC(=O)C12CC3CC(CC(O)(C3)C1)C2)C1CCS(=O)(=O)C1` (stereo not drawn) was run?
A: 18.7%
